Data taken from the supplement of paper PMC6992640.

Tests used:
[1] = system: HCI01 (cells of a triple-negative basal-like breast cancer xenograft); assay: cell viability of combination (% of vehicle); higher = less cytotoxic; conditions: 1 µM; 72 h; partner dose: 10 nM
Description: (§1)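 PDX cells were treated for 72 h with each drug at 1 µM plus afatinib (10 nM; 1 µM for WHIM30). Luciferase viability is expressed as percent of vehicle.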

[2] = system: WHIM2 (cells of a triple-negative basal-like breast cancer xenograft); assay: as above; conditions: 1 µM; 72 h; partner dose: 10 nM
Description: as §1

SMILES | cell viability of combination [1] | cell viability of combination [2]
CC(NCCCc1cccc(C(F)(F)F)c1)c1cccc2ccccc12.Cl (stereo not given) [Cinacalcet HCl] + CN(C)C/C=C/C(=O)Nc1cc2c(Nc3ccc(F)c(Cl)c3)ncnc2cc1O[C@H]1CCOC1 [Afatinib] | 58.1 | 43.1
Nc1c(CC(=O)[O-])cccc1C(=O)c1ccccc1.O.[Na+] [Amfenac Sodium Monohydrate] + CN(C)C/C=C/C(=O)Nc1cc2c(Nc3ccc(F)c(Cl)c3)ncnc2cc1O[C@H]1CCOC1 [Afatinib] | 54.7 | 47.6
Nc1ccn(C2OC(CO)C(O)C2O)c(=O)n1 (stereo not given) [Cytarabine] + CN(C)C/C=C/C(=O)Nc1cc2c(Nc3ccc(F)c(Cl)c3)ncnc2cc1O[C@H]1CCOC1 [Afatinib] | 44.3 | 38.3
Nc1ccc2cc3ccc([NH3+])cc3nc2c1.Nc1ccc2cc3ccc([NH3+])cc3nc2c1.O=S(=O)([O-])[O-] [Proflavine Hemisulfate] + CN(C)C/C=C/C(=O)Nc1cc2c(Nc3ccc(F)c(Cl)c3)ncnc2cc1O[C@H]1CCOC1 [Afatinib] | 59.6 | 29.5
COC(=O)NC(C(=O)N1CCCC1c1ncc(-c2ccc(-c3ccc(-c4cnc(C5CCCN5C(=O)C(NC(=O)OC)C(C)C)[nH]4)cc3)cc2)[nH]1)C(C)C (stereo not given) + CN(C)C/C=C/C(=O)Nc1cc2c(Nc3ccc(F)c(Cl)c3)ncnc2cc1O[C@H]1CCOC1 [Afatinib] | 48.3 | 46.3
COC(=O)NC(C(=O)NC(Cc1ccccc1)C(O)CN(Cc1ccc(-c2ccccn2)cc1)NC(=O)C(NC(=O)OC)C(C)(C)C)C(C)(C)C (stereo not given) [Atazanavir] + CN(C)C/C=C/C(=O)Nc1cc2c(Nc3ccc(F)c(Cl)c3)ncnc2cc1O[C@H]1CCOC1 [Afatinib] | 48.8 | 54
CNCCCC12CCC(c3ccccc31)c1ccccc12.Cl [Maprotiline HCl] + CN(C)C/C=C/C(=O)Nc1cc2c(Nc3ccc(F)c(Cl)c3)ncnc2cc1O[C@H]1CCOC1 [Afatinib] | 55.1 | 46
CC(C)CC(NC(=O)C(NC(=O)c1cccc(-c2ccccc2)n1)C(C)O)B(O)O (stereo not given) + CN(C)C/C=C/C(=O)Nc1cc2c(Nc3ccc(F)c(Cl)c3)ncnc2cc1O[C@H]1CCOC1 [Afatinib] | 34.1 | 97
CN1CCC(COc2cnc(-c3cccc(Cn4nc(-c5cccc(C#N)c5)ccc4=O)c3)nc2)CC1 + CN(C)C/C=C/C(=O)Nc1cc2c(Nc3ccc(F)c(Cl)c3)ncnc2cc1O[C@H]1CCOC1 [Afatinib] | 39.9 | 51
Cc1c(Cl)cccc1Nc1ccccc1C(=O)O [Tolfenamic Acid] + CN(C)C/C=C/C(=O)Nc1cc2c(Nc3ccc(F)c(Cl)c3)ncnc2cc1O[C@H]1CCOC1 [Afatinib] | 57.3 | 51
Cc1c(-c2ccc(O)cc2)n(Cc2ccc(OCCN3CCCCCC3)cc2)c2ccc(O)cc12.Cl [Bazedoxifene HCl] + CN(C)C/C=C/C(=O)Nc1cc2c(Nc3ccc(F)c(Cl)c3)ncnc2cc1O[C@H]1CCOC1 [Afatinib] | 64.6 | 49.7
Cc1nc(Nc2ncc(C(=O)Nc3c(C)cccc3Cl)s2)cc(N2CCN(CCO)CC2)n1 + CN(C)C/C=C/C(=O)Nc1cc2c(Nc3ccc(F)c(Cl)c3)ncnc2cc1O[C@H]1CCOC1 [Afatinib] | 41.5 | 30.8
CO[C@H]1C[C@@H]2CC[C@@H](C)[C@@](O)(O2)C(=O)C(=O)N2CCCC[C@H]2C(=O)O[C@H]([C@H](C)C[C@@H]2CC[C@@H](OC(=O)C(C)(CO)CO)[C@H](OC)C2)CC(=O)[C@H](C)/C=C(\C)[C@@H](O)[C@@H](OC)C(=O)[C@H](C)C[C@H](C)/C=C/C=C/C=C/1C [Temsirolimus] + CN(C)C/C=C/C(=O)Nc1cc2c(Nc3ccc(F)c(Cl)c3)ncnc2cc1O[C@H]1CCOC1 [Afatinib] | 45.9 | 44
Br.Cc1ccc(Sc2ccccc2N2CCNCC2)c(C)c1 + CN(C)C/C=C/C(=O)Nc1cc2c(Nc3ccc(F)c(Cl)c3)ncnc2cc1O[C@H]1CCOC1 [Afatinib] | 49.7 | 46.7
COc1ccc(C[C@H](N)C(=O)N[C@@H]2[C@H](O)[C@H](n3cnc4c(N(C)C)ncnc43)O[C@@H]2CO)cc1.Cl.Cl [Puromycin dihydrochloride] + CN(C)C/C=C/C(=O)Nc1cc2c(Nc3ccc(F)c(Cl)c3)ncnc2cc1O[C@H]1CCOC1 [Afatinib] | 69.5 | 82.6
[O-]n1ccccc1=S.[O-]n1ccccc1=S.[Zn+2] [Zinc Pyrithione] + CN(C)C/C=C/C(=O)Nc1cc2c(Nc3ccc(F)c(Cl)c3)ncnc2cc1O[C@H]1CCOC1 [Afatinib] | 47.4 | 33.9
CC1CC(=O)NN=C1c1ccc(NN=C(C#N)C#N)cc1 (stereo not given) [Levosimendan] + CN(C)C/C=C/C(=O)Nc1cc2c(Nc3ccc(F)c(Cl)c3)ncnc2cc1O[C@H]1CCOC1 [Afatinib] | 52.7 | 51.2
COc1cc2ncnc(Nc3ccc(F)c(Cl)c3)c2cc1NC(=O)C=CCN1CCCCC1 + CN(C)C/C=C/C(=O)Nc1cc2c(Nc3ccc(F)c(Cl)c3)ncnc2cc1O[C@H]1CCOC1 [Afatinib] | 45.1 | 29.8
CC(NCCCc1cccc(C(F)(F)F)c1)c1cccc2ccccc12 (stereo not given) [Cinacalcet] + CN(C)C/C=C/C(=O)Nc1cc2c(Nc3ccc(F)c(Cl)c3)ncnc2cc1O[C@H]1CCOC1 [Afatinib] | 51.6 | 46.1
CCN(CC)CCCC(C)Nc1ccnc2cc(Cl)ccc12.O=P(O)(O)O.O=P(O)(O)O (stereo not given) [Chloroquine diphosphate] + CN(C)C/C=C/C(=O)Nc1cc2c(Nc3ccc(F)c(Cl)c3)ncnc2cc1O[C@H]1CCOC1 [Afatinib] | 44.6 | 34.5
O=C(O)c1cc(O)c(O)c(O)c1 [Gallic acid] + CN(C)C/C=C/C(=O)Nc1cc2c(Nc3ccc(F)c(Cl)c3)ncnc2cc1O[C@H]1CCOC1 [Afatinib] | 51.4 | 46.3
CC(C)(C)Cn1c(N)nc2ccc(-c3[nH]c(C(C)(C)C)nc3-c3ccc(F)cc3)nc21.CS(=O)(=O)O.CS(=O)(=O)O + CN(C)C/C=C/C(=O)Nc1cc2c(Nc3ccc(F)c(Cl)c3)ncnc2cc1O[C@H]1CCOC1 [Afatinib] | 35.9 | 35.4
COC(=O)C1=C(C)NC(C)=C(C(=O)OC2CCCN(Cc3ccccc3)C2)C1c1cccc([N+](=O)[O-])c1.Cl (stereo not given) [Benidipine HCl] + CN(C)C/C=C/C(=O)Nc1cc2c(Nc3ccc(F)c(Cl)c3)ncnc2cc1O[C@H]1CCOC1 [Afatinib] | 53.4 | 51.4
CC(C)C1=CC(=C2NNC(=O)N2c2ccc3c(ccn3C)c2)C(=O)C=C1O [Ganetespib (STA-9090)] + CN(C)C/C=C/C(=O)Nc1cc2c(Nc3ccc(F)c(Cl)c3)ncnc2cc1O[C@H]1CCOC1 [Afatinib] | 49.1 | 29.1
CO[C@H]1C[C@@H]2CC[C@@H](C)[C@@](O)(O2)C(=O)C(=O)N2CCCC[C@H]2C(=O)O[C@H]([C@H](C)C[C@@H]2CC[C@@H](O)[C@H](OC)C2)CC(=O)[C@H](C)/C=C(\C)[C@@H](O)[C@@H](OC)C(=O)[C@H](C)C[C@H](C)/C=C/C=C/C=C/1C [Rapamycin (Sirolimus)] + CN(C)C/C=C/C(=O)Nc1cc2c(Nc3ccc(F)c(Cl)c3)ncnc2cc1O[C@H]1CCOC1 [Afatinib] | 51 | 39.3
CC1(C)CCC(c2ccc(Cl)cc2)=C(CN2CCN(c3ccc(C(=O)NS(=O)(=O)c4ccc(NC(CCN5CCOCC5)CSc5ccccc5)c(S(=O)(=O)C(F)(F)F)c4)cc3)CC2)C1 (stereo not given) [ABT-263 (Navitoclax)] + CN(C)C/C=C/C(=O)Nc1cc2c(Nc3ccc(F)c(Cl)c3)ncnc2cc1O[C@H]1CCOC1 [Afatinib] | 33 | 29.5
CNCCC(Oc1ccc(C(F)(F)F)cc1)c1ccccc1.Cl (stereo not given) [Fluoxetine HCl] + CN(C)C/C=C/C(=O)Nc1cc2c(Nc3ccc(F)c(Cl)c3)ncnc2cc1O[C@H]1CCOC1 [Afatinib] | 46.4 | 43.8
CC(Oc1cc(-c2cnn(C3CCNCC3)c2)cnc1N)c1c(Cl)ccc(F)c1Cl [(R)-Crizotinib] + CN(C)C/C=C/C(=O)Nc1cc2c(Nc3ccc(F)c(Cl)c3)ncnc2cc1O[C@H]1CCOC1 [Afatinib] | 66 | 44.4
C1=C\COCc2cc(ccc2OCCN2CCCC2)Nc2nccc(n2)-c2cccc(c2)COC/1 [Pacritinib] + CN(C)C/C=C/C(=O)Nc1cc2c(Nc3ccc(F)c(Cl)c3)ncnc2cc1O[C@H]1CCOC1 [Afatinib] | 37.8 | 38.8
CCOC(=O)C1=C(COCCN)NC(C)=C(C(=O)OC)C1c1ccccc1Cl (stereo not given) [Amlodipine] + CN(C)C/C=C/C(=O)Nc1cc2c(Nc3ccc(F)c(Cl)c3)ncnc2cc1O[C@H]1CCOC1 [Afatinib] | 58.2 | 51.1
